High-throughput results (PubChem BioAssay)
Only a selection was taken, and hits are over-represented in it overall.
Methyltransferases: Primary Screen for Target Class Profiling of Small Molecule Inhibitors of Methyltransferases | purified enzyme, MTase-Glo SAH luminescence; active compounds read low | calls only at 40 µM | 25,000 tested, 3.9% active | AID 1745853, 2022; call rule not given here
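Each enzyme was reacted with SAM and its substrate, with compounds tested once at 40 uM; SAH formed was read by MTase-Glo luminescence.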
An asterisk follows results filed as active; i = inactive; + = active, no number; ! = not confirmed by another sample. % is scaled to controls: 0 for no effect and ±100 for the full control effect.

SMILES	Methyltransferases
CCN1CCN(Cc2ccc(NC(=O)c3ccc(C)c(NC(=O)c4cncc(-c5cccs5)c4)c3)cc2C(F)(F)F)CC1	i
N=C(N)SCCc1cnc[nH]1	i
CCOc1ccc(CN2C(=O)c3cc4oc(C)cc4n3CC2(C)C(=O)NC2CCCCCCC2)cc1 (configuration not stated)	i
COc1cnc(-c2ccc(Cn3c(CC(C)(C)C(=O)O)c(SC(C)(C)C)c4cc(OC[C@@H]5Cc6ccccc6N5C(C)=O)ccc43)cc2)nc1	+
O=C1CN(Cc2ccccc2F)S(=O)(=O)c2ccccc2N1Cc1ccccc1	i
C=Cc1ccc(Cn2nc3n(Cc4ccccc4)c(=O)c4ccccc4n3c2=O)cc1	i
Cn1c(=O)c2ccc(C(=O)NC3CCCC3)cc2n2c(SCc3c(F)cccc3Cl)nnc12	i
CC(C)c1ccc(NC(=O)c2cc3n(n2)CC(C)(C(=O)NC2CCCCCC2)N(C)C3=O)cc1 (configuration not stated)	i
C[C@H](Cc1ccc(O)c(O)c1)[C@@H](C)Cc1ccc(O)c(O)c1	+
CCOCCCNC(=O)c1cc2n(n1)CC(C)(C(=O)NCCC(C)C)N(C)C2=O (configuration not stated)	i
COc1cccc(CN2C(=O)c3cc(-c4ccccc4)nn3CC2(C)C(=O)NCc2ccccc2)c1OC (configuration not stated)	i
COc1ccccc1CNC(=O)C1(C)Cn2nc(-c3ccccc3)cc2C(=O)N1c1ccc(C)c(Cl)c1 (configuration not stated)	i
O=C(O)c1ccc(O)c2ncc(N3CCCN(CCc4cccc5ccccc45)CC3)cc12	+
CCOC(=O)c1cc2n(n1)CC(C)(C(=O)NCc1ccc(F)cc1)N(c1ccc(F)cc1)C2=O (configuration not stated)	i
O=C(CCc1nnc2n(Cc3ccccc3Cl)c(=O)c3ccccc3n12)N1CCN(c2ccccc2F)CC1	i
Cc1ccc(NC(=O)Cn2nc3n(C(C)C)c(=O)c4ccc(C(=O)NCC(C)C)cc4n3c2=O)cc1	i
CC(C)N1Cc2cc(C(=O)NC3CCN(Cc4ccccc4)CC3)sc2C1	i
Cc1ccc(CCNC(=O)CCc2nnc3n(Cc4ccc(F)cc4)c(=O)c4ccccc4n23)cc1	i
CC(C)NC(=O)c1ccc2c(=O)n(C3CC3)c3nn(CC(=O)Nc4ccc(Cl)cc4)c(=O)n3c2c1	i
Oc1cc(O)cc(/C=C/c2ccc(O)c(O)c2)c1	+
CCCCN1C(=O)c2cc(C(=O)Nc3cccc(C(=O)OCC)c3)nn2CC1(C)C(=O)NC1CCCC1 (configuration not stated)	i
COCCN1C(=O)c2ccc(-c3ccccc3)n2CC1(C)C(=O)NC1CCCCCC1 (configuration not stated)	i
COc1ccc(OC)c(CCNC(=O)CCc2nnc3n(CCCOC(C)C)c(=O)c4ccccc4n23)c1	i
Nc1ncnc2c1c(-c1cccc(OCc3ccccc3)c1)cn2C1CC(CN2CCCC2)C1 (configuration not stated)	+
Cc1cccc(CN2C(=O)c3cc4ccccc4n3CC2(C)C(=O)NCc2ccccc2)c1 (configuration not stated)	i
SMILES	Methyltransferases
CCCSCCCN1C(=O)c2nc3ccccc3n2CC1(C)C(=O)NC1CCCCC1 (configuration not stated)	i
COc1cccc(CN2CC(Oc3ccccc3C(=O)NC3CC3)C2)c1	i
CCOC(=O)c1ccc2c(c1)[C@@H]1C=CC[C@@H]1[C@H](c1ccccc1C(F)(F)F)N2	i
CC(C)NC(=O)c1sc(=S)n2c1[nH]c(=O)c1ccc(C(=O)NC(C)CCc3ccccc3)cc12 (configuration not stated)	i
COc1ccc(Cn2c(=O)c3ccccc3n3c(-c4ccc(F)cc4)nnc23)cc1	i
NCC(CNc1nc(Nc2cccc(NC(=O)N3CCCC3)c2)ncc1I)C(=O)c1cccs1 (configuration not stated)	+
CCCn1c(=O)c2cc(F)ccc2n2c(SCC(=O)Nc3ccc(F)cc3)nnc12	i
Cc1ccc(CNC(=O)C2(C)Cn3nc(C(=O)NCCCOC(C)C)cc3C(=O)N2C)cc1 (configuration not stated)	i
CCN(CCCNC(=O)CCc1nnc2n(Cc3ccccc3)c(=O)c3ccccc3n12)c1ccccc1	i
O=c1c2ccccc2n2c(=O)n(Cc3cccc(Cl)c3)nc2n1CCc1ccccc1	i
CC1(C(=O)NC2CCCCCC2)Cn2nc(-c3ccco3)cc2C(=O)N1c1cccc(F)c1 (configuration not stated)	i
COc1cccc(N2C(=O)c3cc4ccccc4n3CC2(C)C(=O)NC2CCCCCC2)c1 (configuration not stated)	i
CCC(C)NC(=O)c1ccc2c(=O)n(CC(C)C)c3nn(CC(=O)NCc4ccc(C)cc4)c(=O)n3c2c1 (configuration not stated)	i
CN1C(=O)c2cc(C(=O)NCc3ccc(F)cc3)nn2CC1(C)C(=O)NCc1ccc(F)cc1 (configuration not stated)	i
CC(C)CCn1c(=O)c2ccccc2n2c(SCc3ccccc3F)nnc12	i
CC1(C(=O)NC2CCCCCCC2)Cn2c(ccc2-c2ccccc2)C(=O)N1Cc1ccccc1 (configuration not stated)	i
O=C(c1ccccc1)N1CC2(CCCN2Cc2cccnc2)Cc2ccccc21 (configuration not stated)	i
Cc1[nH]nc2ccc(-c3cncc(OC[C@@H](N)Cc4ccccc4)c3)cc12	+
CCCCN1C(=O)CSc2c(c3ccccc3n2C)C1C(=O)NCCC(C)C (configuration not stated)	i
CCN(CC)CCN(Cc1ccc(-c2ccc(C(F)(F)F)cc2)cc1)C(=O)Cn1c(SCc2ccc(F)cc2)nc(=O)c2c1CCC2	+
CC1(C(=O)NCc2ccccc2)Cn2c(nc3ccccc32)C(=O)N1CCc1ccco1 (configuration not stated)	i
C=CC1C(O[C@@H]2O[C@H](CO)[C@@H](O)[C@H](O)[C@H]2O)OC=C(C(=O)OC)C1Cc1nccc2c1[nH]c1ccccc12 (some centres not stated)	i
CC[C@H](C)C(=O)O[C@H]1CCC=C2C=C[C@H](C)[C@H](CC[C@@H]3C[C@@H](O)CC(=O)O3)[C@H]21	+
Cc1cnc(Nc2ccc(OCCN3CCCC3)cc2)nc1Nc1cccc(S(=O)(=O)NC(C)(C)C)c1	+!
O=C(NC1CC1)c1ccc2c(=O)nc3c(-c4ccccc4)n[nH]n3c2c1	i
Cc1cc(O[C@@H]2O[C@H](COC(=O)CC(=O)O)[C@@H](O)[C@H](O)[C@H]2O)c(C(C)C)cc1O	i
Cc1ccc(C)c(CSc2nnc3n(CCCOC(C)C)c(=O)c4ccccc4n23)c1	i
COc1ccccc1-c1ccc(C(=O)N2CCC(C(=O)Nc3ccccc3Cl)CC2)cc1	i
Cc1ccc(CN2C(=O)c3cc4ccccc4n3CC2(C)C(=O)NCCC(C)C)cc1 (configuration not stated)	i
